BH1578 lux ind – quorum light induction in luxS cqsA deficient V. cholerae; V. cholerae BH1578 lux reporter, luminescence, 6 h; AID 588436; activation, % at 18.7 µM; 350,000 tested, 0.16% active; in the data active = activation mostly above about 9.7%, no sharp cut-off; inconclusive = no clear call, values can overlap the other calls; inactive = mostly below about 3.7%
BoNT-A LC inh2 – inhibitors of Botulinum neurotoxin A light chain protease; multiplex microsphere protease substrate cleavage, flow cytometry; inhibition, % at 10 µM; 360,000 tested, 0.17% active; AID 588499; also: plate controls were buffer without enzyme for full effect and enzyme alone for no effect
Anthrax LF prot – anthrax lethal factor protease inhibition. inhibition, % at 10 µM. multiplex microsphere protease cleavage assay, LF. 360,000 tested, 0.12% active. AID 588501; also: plate controls were buffer without enzyme for full effect and enzyme alone for no effect
BoNT F protease – BoNT F light chain protease inhibition. Multiplex microsphere protease cleavage assay, flow cytometry. inhibition, % at 10 µM. 360,000 tested, 0.22% active. AID 588497; in the data active = inhibition above about 35%, passing the limit was not always enough; inconclusive = no clear call, values can overlap the other calls; also: plate controls were buffer without enzyme for full effect and enzyme alone for no effect
MazF activator – MazEF (E. coli) toxin RNase activation; P0AE70; FAM/BHQ RNA-DNA oligo cleavage fluorescence, 5 h; activation, % at 20 µM; 350,000 tested, 0.32% active; AID 504720; in the data active = activation above about 50%
Target sequence (P0AE70 whole entry, looked up): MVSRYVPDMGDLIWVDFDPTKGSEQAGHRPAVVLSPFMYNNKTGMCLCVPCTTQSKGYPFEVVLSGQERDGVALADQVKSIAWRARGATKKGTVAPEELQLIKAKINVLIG
Bead autofluor – compound fluorescence in toxin protease inhibitor counterscreen. fluorescence intensity (concentration not given with the values). compound autofluorescence counterscreen, microsphere flow cytometry; stronger effect = higher value. 360,000 tested, 3.1% active; in the data active = fluorescence intensity above about 16000; inconclusive = no clear call, values can overlap the other calls
Active calls of the source: *. A selection: hits, their analogues and other compounds. The true share with any hit is near 3.9%. Rule as the data show it, unless noted: active = inhibition above about 30%; inconclusive = no clear call, values can overlap the other calls; inactive = below that.

`O=C(CS(=O)c1cccc(Cl)c1)Nc1ccccc1Cl` (stereo not given) gave BH1578 lux ind inactive, BoNT-A LC inh2 inconclusive, Anthrax LF prot -2, BoNT F protease -2, MazF activator 6 and Bead autofluor 22003*.
Screening Cc1ccc(S(=O)(=O)c2nc(C)oc2N2CCOCC2)cc1 returned BH1578 lux ind inactive, BoNT-A LC inh2 0, Anthrax LF prot 2, BoNT F protease -6, MazF activator 8 and Bead autofluor 4543.
Screening N#CC1=C(N)Oc2cc(N)ccc2C1c1cccc(F)c1 (stereo not given) returned BH1578 lux ind inactive, BoNT-A LC inh2 -4, Anthrax LF prot -3, BoNT F protease 27, MazF activator 9 and Bead autofluor 4338.
`Cc1nnc2ccc(-c3ccc(NS(=O)(=O)c4ccc(Cl)s4)cc3)nn12` gave BH1578 lux ind inactive, BoNT-A LC inh2 2, Anthrax LF prot -2, BoNT F protease -1, MazF activator 6 and Bead autofluor inconclusive.
`Cc1sc(NC(=O)COc2cccc(-n3cnnn3)c2)c(C#N)c1C` gave BH1578 lux ind inactive, BoNT-A LC inh2 1, Anthrax LF prot -2, BoNT F protease 5, MazF activator 120* and Bead autofluor inconclusive.
Screening [N-]=[N+]=CC(=O)C(c1ccccc1)(c1ccccc1)c1ccccc1 returned BH1578 lux ind 0, BoNT-A LC inh2 -5, Anthrax LF prot 0, BoNT F protease inconclusive, MazF activator -4 and Bead autofluor 3900.
Screening O=C(O)Cn1nnnc1-c1ccc(F)cc1 returned BH1578 lux ind 0, BoNT-A LC inh2 3, Anthrax LF prot -2, BoNT F protease 4, MazF activator 1 and Bead autofluor 21941*.
Screening CCc1ccc(NC(=O)CC2NCCNC2=O)cc1 (stereo not given) returned BH1578 lux ind 0, BoNT-A LC inh2 0, Anthrax LF prot 0, BoNT F protease -3, MazF activator 8 and Bead autofluor 11220.
O=C(COC(=O)c1ccccc1Br)Nc1cccnc1Cl was read as BH1578 lux ind -2, BoNT-A LC inh2 -4, Anthrax LF prot -1, BoNT F protease -8, MazF activator 5 and Bead autofluor 5160.
`CCc1nnc(NC(=O)CSc2nc3cc4c(cc3cc2CC)OCCO4)s1` gave BH1578 lux ind 4, BoNT-A LC inh2 0, Anthrax LF prot -3, BoNT F protease 6, MazF activator 82* and Bead autofluor 4459.
Screening COCCNC(=O)C1(C)CCN(C(=O)c2sc(-c3ccccc3)nc2C)C1 (stereo not given) returned BH1578 lux ind inactive, BoNT-A LC inh2 0, Anthrax LF prot -5, BoNT F protease 0 and Bead autofluor 3438.
Screening CCc1cc(=O)oc2c(C)c(OCC(=O)N3CCCc4ccccc43)ccc12 returned BH1578 lux ind -6, BoNT-A LC inh2 0, Anthrax LF prot 0, BoNT F protease 1, MazF activator -6 and Bead autofluor 3109.
For COc1ccccc1NC(=O)C1CCN(c2ncccn2)CC1 the results were BH1578 lux ind 0, BoNT-A LC inh2 -1, Anthrax LF prot -3, BoNT F protease -2, MazF activator 0 and Bead autofluor 21787*.
Screening CCCCn1nnnc1C(c1cc2ccccc2o1)N1CCN(c2ncccc2C#N)CC1 (stereo not given) returned BoNT-A LC inh2 -1, Anthrax LF prot 1, BoNT F protease -6 and Bead autofluor 6096.
CC(C)(C(=O)c1ccccc1)/[N+]([O-])=C/c1ccccc1 was read as BH1578 lux ind inactive, BoNT-A LC inh2 -1, Anthrax LF prot -1, BoNT F protease 0, MazF activator 2 and Bead autofluor 23931*.
Cc1ccccc1-c1nc(CN2CCC(C(=O)NCCCN3CCOCC3)CC2)c(C)o1 was read as BH1578 lux ind inactive, BoNT-A LC inh2 inconclusive, Anthrax LF prot -3, BoNT F protease -5, MazF activator -7 and Bead autofluor 26327*.
For Cc1cc(C)c(OCC(=O)Nc2ccc(S(=O)(=O)N3CCCC3)cc2)c(C)c1 the results were BH1578 lux ind inactive, BoNT-A LC inh2 3, Anthrax LF prot 6, BoNT F protease 8, MazF activator -23 and Bead autofluor 5751.
`COC(=O)Nc1nnc(COc2ccccc2)s1` gave BH1578 lux ind -1, BoNT-A LC inh2 1, Anthrax LF prot inconclusive, BoNT F protease -9, MazF activator -7 and Bead autofluor 3734.
COC(=O)c1c(NC(=O)CSc2nnnn2-c2ccccc2)sc2c1CCC(C(C)(C)C)C2 (stereo not given) was read as BH1578 lux ind inactive, BoNT-A LC inh2 -2, Anthrax LF prot -2, BoNT F protease -1, MazF activator -18 and Bead autofluor 23374*.
CCCCC(=O)N(CCOC)c1nnc(-c2ccccc2C)s1 was read as BH1578 lux ind inactive, BoNT-A LC inh2 -1, Anthrax LF prot 1, BoNT F protease -2, MazF activator -13 and Bead autofluor 2585.
COc1ccc(C(=O)c2sc(Nc3ccccc3)c(C(=O)Nc3ccc(OC)c(OC)c3)c2N)cc1 was read as BH1578 lux ind 1, BoNT-A LC inh2 0, Anthrax LF prot -3, BoNT F protease 2, MazF activator -13 and Bead autofluor 2846.
CC(O)(c1ccccc1)c1nc(-c2ccc3c(c2)OCO3)cs1 (stereo not given) was read as BH1578 lux ind 1, BoNT-A LC inh2 0, Anthrax LF prot -5, BoNT F protease 3 and Bead autofluor 3983.
`COc1ccc(CNC(=O)Nc2nnc([C@@H]3C[C@H](O)[C@@H](CO)O3)s2)cc1` gave BH1578 lux ind 1, BoNT-A LC inh2 0, Anthrax LF prot 0, BoNT F protease 1 and Bead autofluor 3856.
Screening CCSc1nnc(SCC(=O)Nc2cc(C)on2)s1 returned BH1578 lux ind inactive, BoNT-A LC inh2 7, Anthrax LF prot 2, BoNT F protease 8, MazF activator -6 and Bead autofluor 4530.
`CCn1c(/C=C/c2c(C)n(CC)c3ccccc23)nc2ccccc2c1=O` gave BH1578 lux ind 0, BoNT-A LC inh2 2, Anthrax LF prot 7, BoNT F protease 15, MazF activator 70* and Bead autofluor 2315.
Cc1nc(Nc2nc(CSc3nc4ccccc4[nH]3)cc(=O)[nH]2)nc2ccccc12 was read as BH1578 lux ind 0, BoNT-A LC inh2 2, Anthrax LF prot 0, BoNT F protease 5, MazF activator -70 and Bead autofluor 9543.
Screening Cc1cnn(CCC(=O)NNC(=S)NCC(C)C)c1 returned BH1578 lux ind 0, BoNT-A LC inh2 -1, Anthrax LF prot -2, BoNT F protease -8, MazF activator 3 and Bead autofluor 3437.
